From PubChem BioAssay (NCI)
About 79,000 compounds went through this panel and 15% of them were active in at least one assay; those are over-represented in the sample as a whole. Rule as the data show it: active = growth inhibition above about 70%; inactive = the rest.

Experiments:
[1] = NCI Yeast Anticancer Drug Screen. Data for the rad50 strain (AID 155);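 also: 0% = growth of vehicle-only cultures of the same strain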; conditions: S. cerevisiae rad50 strain growth inhibition; at 50.0 µM; hits give high values
How it was run: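 Yeast carrying a defined DNA repair defect were exposed to test compounds, and growth was compared with vehicle-treated controls to give percent inhibition.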

[2] = NCI Yeast Anticancer Drug Screen. Data for the mec2-1 strain (AID 157); conditions: S. cerevisiae mec2-1 strain, at 50.0 µM, hits give high values
How it was run: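 Using mec2-1 yeast: add compound, measure growth, express inhibition versus vehicle-treated cultures.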

[3] = NCI Yeast Anticancer Drug Screen. Data for the sgs1 mgt1 strain (AID 161);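 also: 0% = growth of cultures given vehicle only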; conditions: S. cerevisiae sgs1 mgt1 strain, at 50.0 µM, hits give high values
How it was run: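 Yeast cells carrying a defined DNA-repair defect were exposed to test compounds. Growth inhibition was measured relative to vehicle-treated controls.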

[4] = NCI Yeast Anticancer Drug Screen. Data for the cln2 rad14 strain (AID 165);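 also: 0% = growth equal to vehicle treated cultures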; conditions: S. cerevisiae cln2 rad14 strain, at 50.0 µM, hits give high values
How it was run: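 Yeast strain cln2 rad14, bearing defects in cell cycle control and DNA repair, serves as the test system; values reflect growth inhibition compared with vehicle.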

[5] = NCI Yeast Anticancer Drug Screen. Data for the bub3 strain (AID 167); conditions: S. cerevisiae bub3 mutant strain, at 50.0 µM, hits give high values
How it was run: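 Compounds were applied to a genetically altered yeast strain carrying a cell-cycle control defect. Growth inhibition was scored against vehicle-treated controls.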

[6] = NCI Yeast Anticancer Drug Screen. Data for the mlh1 rad18 strain (AID 175); conditions: S. cerevisiae mlh1 rad18 strain growth inhibition; at 50.0 µM; hits give high values
How it was run: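 Steps: expose repair-defective yeast to compound; measure growth; express inhibition against vehicle-treated controls.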

Measured: growth inhibition

O=S(=O)([O-])Sn1c(-c2ccccc2)c[n+]2ccccc12
inactive: [1] 11.8% | [2] 5.55% | [3] 13.9% | [4] 14.2% | [5] 12.1% | [6] 10.8%

CCn1c(=O)c2[nH]c(-n3c(Cl)nc4c3c(=O)n(CC)c(=O)n4CC)nc2n(CC)c1=O
inactive: [1] 31.1% | [2] 2.8% | [3] 2.9% | [4] 14.2% | [5] -0.5% | [6] 21.4%

C[N+]1(C)CCC(O)CC1
inactive: [1] -5.5% | [2] 7.2% | [3] -3.1% | [4] -13.4% | [5] 14.9% | [6] 1%

COC(=O)CCC(=O)CC(=O)C(=O)Nc1c(Cl)cc([N+](=O)[O-])cc1Cl
inactive: [1] 11.4% | [2] -17.1% | [3] 0.5% | [4] 24.1% | [5] -4.5% | [6] 3.8%

c1ccc(CNCCN(Cc2ccccc2)Cc2ccccc2)cc1
inactive: [1] 31.6% | [2] -1.8% | [3] 36.4% | [4] -11.8% | [5] 30.4% | [6] 25.7%

Brc1ccccc1C=NC12CC3CC(CC(C3)C1)C2
inactive: [1] -2.55% | [2] -7.5% | [3] 2.25% | [4] -55.1% | [5] -3.45% | [6] -5%

CC(CO)c1ccccc1 (stereo not given)
inactive: [1] 8.15% | [2] 1.15% | [3] -13.9% | [4] -32.5% | [5] -13.4% | [6] -4%

CC(=O)OCC1OC(n2cnc3c(=S)nc[nH]c32)C(OC(C)=O)C1N(C)C(C)=S (stereo not given)
inactive: [1] 38.5% | [2] -4% | [3] 37.6% | [4] 9.85% | [5] 1.25% | [6] 12.6%

CCCCCCCCCCCCCCCC/C(C(=O)OC)=C(/O)C(=O)OCC
inactive: [1] -4.7% | [2] -12.1% | [3] -3.65% | [4] -67% | [5] -1.2% | [6] -5.75%

COc1ccc2c(c1)CCN1CCCc3ccc(OC)cc3C21 (stereo not given)
inactive: [1] 18.9% | [2] 30.3% | [3] 24.6% | [4] 55.1% | [5] 31.4% | [6] 46.7%

CCOC(=O)C(C)(C)Oc1ccc2c(-c3ccc(Cl)cc3)cc(=O)oc2c1
inactive: [1] 9.05% | [2] -5.1% | [3] -2.5% | [4] 7.65% | [5] -11.9% | [6] 2.55%

CS(=O)(=O)CCC(Nc1ccc([N+](=O)[O-])cc1[N+](=O)[O-])C(=O)O (stereo not given)
inactive: [1] 4.7% | [2] 6.1% | [3] 22.1% | [4] 4.25% | [5] 5.6% | [6] -11.7%

CCCCCNN
inactive: [1] 0.95% | [2] -4.6% | [3] -8.5% | [4] 9.55% | [5] -6.75% | [6] 26.6%

CC1OCC2OC(C)OC(C(C3C(=O)CC(C)(C)CC3=O)C3C(=O)CC(C)(C)CC3=O)C2O1 (stereo not given)
inactive: [1] 17.4% | [2] 6.3% | [3] 19.2% | [4] -8.3% | [5] 26.2% | [6] 22.8%

CC(=O)OCC(=O)[C@@]1(O)CC[C@H]2[C@@H]3C[C@@H](C)[C@@]4(O)CC5(CC[C@]4(C)[C@H]3[C@@H](O)C[C@@]21C)OCC(C)(C)CO5
inactive: [1] 0.35% | [2] 16.2% | [3] 27.1% | [4] 28.6% | [5] -6.2% | [6] -11.2%

NC(=O)/N=C/c1c(O)c2ccccc2oc1=O
inactive: [1] 9.6% | [2] -0.8% | [3] -11.6% | [4] -3.35% | [5] -42% | [6] -3.1%

ClCC1OC1CCl (stereo not given)
inactive: [1] 22.1% | [2] 3.05% | [3] 1.1% | [4] -10.6% | [5] 9.8% | [6] 1.95%

CC1(C)[C@@H]2CC[C@](C)(O)[C@H]1C2
inactive: [1] 0.45% | [2] -1.05% | [3] -1.65% | [4] 8.5% | [5] -3.15% | [6] 2.3%

C[C@@H]1C(=O)CC2(O)[C@@]13C[C@@H](OC(=O)[C@@H]3O)[C@@H](C)[C@@]21COC1=O (stereo not given in full)
inactive: [1] 13.8% | [2] 14.2% | [3] -20.6% | [4] -6.65% | [5] -28.1% | [6] -47.1%

CCCCCCCOC(=O)COc1ccc(Cl)cc1Cl
inactive: [1] 11.1% | [2] 9.05% | [3] 10.8% | [4] 1.25% | [5] 9.8% | [6] 4.9%
